Bioassay records (PubChem BioAssay)
HCMV inh: blocks human cytomegalovirus replication; hit rate 4.5% among 410,000; HFF cells, HCMV-luciferase reporter, 72 h; hits give low values; AID 1259415; activity change, negative = inhibition, % at 57.5 µM; in the data active = activity change below about -60%; inconclusive = no clear call, values can overlap the other calls; inactive = above about -39%
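Screen run at 2 compound doses on HFFs infected with reporter HCMV, MOI 1 PFU/cell. Luciferase activity from cell lysates at 72 h post infection gave inhibition relative to buffer-only and Salinomycin wells.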
FBPA Giardia inh: blocks Giardia fructose-bisphosphate aldolase activity; A8B2U2; purified Giardia FBPA; Potency, µM (highest dose often 59.6 µM), inactives show at the top dose activity, negative = inhibition, most hits filed as inhibitors; hit rate 0.71% among 290,000; note: potency is the fitted concentration of half-maximal effect; nearly all actives have a fitted effect of over 55% in size
Target sequence (A8B2U2 whole entry, looked up): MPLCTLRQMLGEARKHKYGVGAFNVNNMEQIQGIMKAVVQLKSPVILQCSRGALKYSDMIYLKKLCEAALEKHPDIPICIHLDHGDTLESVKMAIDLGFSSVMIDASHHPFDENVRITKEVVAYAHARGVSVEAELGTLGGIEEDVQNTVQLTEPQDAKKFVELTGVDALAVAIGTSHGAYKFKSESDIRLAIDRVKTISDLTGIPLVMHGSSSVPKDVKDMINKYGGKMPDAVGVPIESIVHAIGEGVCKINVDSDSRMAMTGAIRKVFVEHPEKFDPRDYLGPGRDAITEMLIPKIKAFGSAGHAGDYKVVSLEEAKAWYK
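Giardia FBPA (40 nM reagent) was preincubated 10 min at RT with compound (up to 57.5 uM final), then substrate plus GAPDH/TPI/NAD/arsenate coupling system with diaphorase/resazurin was added; resorufin fluorescence (525/598 nm) was read after 20 min.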
Pf growth 96h: inhibits malaria parasite growth, 96 h; Potency, µM (series often up to 28.7 µM), inactives show at the top dose activity change, negative = inhibition, most hits filed as inhibitors; AID 504834; P. falciparum luciferase reporter growth, 96 h; hit rate 6.9% among 320,000; note: potency is the fitted concentration of half-maximal effect
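96 h incubation, 37 C, 5% CO2, of luciferase-reporter P. falciparum-infected RBCs (2% hematocrit, 0.05% parasitemia final) with test compounds; endpoint luminescence.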
Pf growth 48h: P. falciparum growth inhibition at 48 hours (one generation); P. falciparum luciferase growth in erythrocytes, 48 h; Potency, µM (titrated, usually from 28.7 µM), without a hit: at the highest dose activity change, negative = inhibition, actives largely listed as inhibitors; hit rate 5.9% among 310,000; note: potency is the fitted concentration of half-maximal effect
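In quantitative HTS format, infected erythrocytes bearing luciferase-reporter parasites were treated for a single generation at 37 C. Luminescence after adding detection reagent served as the growth measure.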
Sm TGR inh: S. mansoni TGR enzyme inhibition; purified TGR, DTNB reduction, TNB absorbance 405 nm; Potency, µM (top dose mostly 114 µM), inactives show top-dose activity change, negative = inhibition, hits mostly inhibitors; hit rate 3% among 360,000; AID 485364; note: potency is the fitted concentration of half-maximal effect; nearly all actives have a fitted effect of over 60% in size
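TGR 20 nM + NADPH 100 uM (dispensed conc.), cpd preinc 15 min RT; start with NADPH (500 uM addition) then DTNB (15 mM addition). Kinetic TNB absorbance, 405 nm filter. Four-parameter Hill fit across titration.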
* marks the source's active call; other numbers are inactive results; ? = inconclusive; . = not tested or not shown; ! = not confirmed by another sample; [ ] = another dose, or the depositor's remark. Compounds with a hit are over-represented: about 14% of the library has one in this group of screens. Unless noted, calls come from the whole dose curve; as a rule, active = well fitted curve in the direction sought with a large enough effect; inconclusive = small, poorly fitted or top-dose-only effect, or another doubt; inactive = no such curve, though single readings can be large; an effect the other way counts as inactive or inconclusive. % is set by controls: 0 for no effect and ±100 for the full control effect.

SMILES	HCMV inh	FBPA Giardia inh	Pf growth 96h	Pf growth 48h	Sm TGR inh
CCN(CCCNC(=O)CN(C)S(=O)(=O)c1cccc2nsnc12)c1ccccc1	-13	-2%	12µM*	?	0%
CN1Cc2cc(C(=O)c3ccccc3O)cnc2NC1=O	?	7%	?	?	-13%
CCC(Oc1ccc(F)cc1)C(=O)Nc1cc(-c2ccc(C)cc2)no1 (centres undefined)	32	.	.	.	8%
CCOC(=O)c1noc2nc(C)n(Cc3ccc([N+](=O)[O-])cc3)c(=O)c12	-10	.	.	.	0%
CCOC(=O)CC1(CC(=O)OCC)NC(=O)c2c(C)sc(C(=O)OCC)c2N1	7	-2%	3.7µM*	-5%	8%
Fc1cnc(Cl)nc1NC1CCCCC1	3	8%	4.7µM*	24%	5%
O=C(Nc1ccccc1)c1cc([N+](=O)[O-])ccc1NC1CCCCC1	63	-7%	?	8.3µM*	9%
CS(=O)(=O)NC1c2cccc3cccc(c23)C1Sc1nncn1/N=C/c1ccco1 (centres undefined)	52	-13%	216%	-4%	50µM*
O=C(O)c1ccc(NS(=O)(=O)c2ccc(NC(=O)c3ccccc3Cl)cc2)cc1	10	4%	6.6µM*	22%	1%
COc1ccc(-c2noc(N3CCC(C(=O)N4CCN(c5cccc(OC)c5)CC4)CC3)n2)cc1	-84*	.	.	.	-2%
COC(=O)c1c(NC(=O)c2ccc(S(=O)(=O)N3CCCCC3C)cc2)sc2c1CCN(C(C)C)C2 (centres undefined)	-21	.	.	.	-3%
CCOC(=O)c1ccc2c(c1)nc(-c1ccc(F)cc1)c1nccn12	72	0%	0%	-19%	8%
CCCCNC(=O)CCn1c(=O)c2ccccc2n(Cc2ccc(Cl)cc2)c1=O	-28	5%	0%	6%	-13%
COC(=O)c1ccc(Cn2cc(/C=C\[N+](=O)[O-])c3ccccc32)o1	-16	-1%	?	4.7µM*	-30%
Cc1ccccc1OCC(=O)NNC(=O)CSc1nc(N)cc(N)n1	9	-6%	8.3µM*	16%	0%
O=C(/C=C/c1ccc(Cl)cc1)NC(=S)Nc1ccc(CN2CCOCC2)cc1	-16	11%	?	-15%	-2%
Cc1oc(-c2nc3ccccc3n2C)cc1C(=O)c1ccccc1	16	-27%	-14%	73%	25µM*
CCOc1cccc(C(=O)Nc2cccc(NC(=O)c3ccco3)c2)c1	-62*	2%	23%	-8%	2%
S=c1sc2ccccc2n1CCc1ccncc1	?	.	?	?	-14%
Cc1ccc2nc3c(cc2c1)CN(Cc1ccco1)C(=NCC1CCCO1)S3 (centres undefined)	-70*	3%	?	?	?
Cc1ccc(S(=O)(=O)N2CCCCC2)cc1NC(=O)Nc1ccc(Cl)cc1Cl	10	2%	15%	7%	-4%
O=C(O)CCC/C=C\C/C=C\C=C\[C@@H](O)C/C=C\CCCCCO	.	4%	.	.	.
CCCC(=O)C1C(=O)CC(C)(C)C(c2cc(C)no2)C1=O (centres undefined)	20	7%	0.12µM*	7%	-1%
CC1Cc2nc(SCC(=O)Nc3nccs3)n(Cc3ccccc3)c(=O)c2S1 (centres undefined)	69	-8%	1.5µM*	3.3µM*	2%
CN1CCN(C(=O)CCCN2C(=O)/C(=C/c3ccccc3)SC2=S)CC1	-94*	1%	?	?	-7%
SMILES	HCMV inh	FBPA Giardia inh	Pf growth 96h	Pf growth 48h	Sm TGR inh
COC(=O)c1ccc(NC(=S)N2CCN(C(=O)c3ccco3)CC2)cc1	-14	.	36%	5%	1%
COc1ccccc1C(CC(=O)c1ccccc1)C(=O)c1ccccc1 (centres undefined)	-17	.	.	.	.
c1ccc(CCNc2nc(-c3ccccn3)nc3ccccc23)cc1	-103*	11%	1.7µM*	1µM*	2%
CCCCC[C@H](O)/C=C/[C@@H]1[C@@H](C/C=C\CCCC(=O)O)[C@@H](O)C[C@@H]1O	.	7%	.	.	.
CC(=Nc1ccc(Cl)cc1N)c1c(O)cc(C)oc1=O	112	.	.	.	.
CCn1c(NC(C)=O)nc2ccccc21	-14	-7%	?	19%	2%
CN(Cc1ccccc1)C(=O)c1ccc(NC(=O)C2=CSCCO2)cc1	-15	.	?	4%	-10%
COc1cccc(C(c2nnnn2CS(=O)(=O)c2ccc(C)cc2)N2CCN(C)CC2)c1OC (centres undefined)	-10	1%	34%	?	0%
CCc1ccc(OCC(=O)Nc2ccc3oc(=O)ccc3c2)cc1	-17	-8%	17%	18%	0%
O=C(Cn1c(=O)oc2cc(S(=O)(=O)N3CCCC3)ccc21)NCc1ccc(F)cc1	-70*!	-1%	6.6µM*	.	1%
CCN(CC)C(=O)c1ccc2nc(-c3ccccc3)c(-c3ccccc3)nc2c1	-24	3%	35%	-17%	-12%
O=C(OCc1ccccc1)c1ccc(NCc2cc(O)ccc2O)cc1	-87*	.	.	.	.
COc1ccc2cc(C(=O)/C=C/c3cc(OC)c(O)c(OC)c3)ccc2c1	-33	.	?	?	-35%
Cc1noc(C)c1CSCC(=O)N(C)CC(=O)Nc1ccc(F)c(F)c1F	4	.	?	?	1%
COc1ccc(NC(=S)Nc2cnc3ccccc3c2)c(OC)c1	-20	-5%	?	-7%	40µM*
COc1ccc(C/C(N)=N/OC(=O)c2ccc(Cl)cc2)cc1	?	7%	-14%	?	0%
O=C(NCc1ccccc1)c1cc(C2COCCN2C(=O)CCc2ccccc2)on1 (centres undefined)	-22	.	.	.	.
CC[C@@H]1CC=C[C@H]2[C@H]1C(=O)N(Cc1ccccc1)[C@H]2c1ccoc1	.	-10%	?	12µM*	?
COC(=O)c1cc2oc(C)cc2n1CC(=O)Nc1ccc(OC)c(OC)c1OC	.	0%	?	1.7µM*	-18%
CC(C)CC1C2C(=O)N(c3ccccc3)C(=O)C2ON1c1ccccc1 (centres undefined)	27	1%	7%	-4%	6%
C[C@H](O)C(=O)Nc1c(I)c(C(=O)NC(CO)CO)c(I)c(C(=O)NC(CO)CO)c1I	.	10%[21.7 µM]	6%[12.8 µM]	7%[12.8 µM]	.
CCO[C@@H]1OC(C(=O)N2CCN(Cc3ccc4c(c3)OCO4)CC2)=C[C@H](c2ccc(Br)cc2)[C@H]1CCCO	-9	-9%	4.1µM*	1.3µM*	-1%
O=C1C(=O)c2ccccc2C(O)=C1CC=C(Cl)Cl	-95*	.	.	.	.
O=C(c1ccccc1)C(CN1CCCC1)c1ccccc1 (centres undefined)	-103*	-7%	12µM*	?	45µM*
O=C(Nc1ccc(Br)cc1)c1nn(C23CC4CC(CC(C4)C2)C3)cc1Br	-26	1%	0.19µM*	?	-26%
